Screening data as filed in PubChem BioAssay.
An excerpt weighted towards active compounds, which were near 2.5% of everything screened.
Cruzain inh Det: inhibitors of Trypanosoma cruzi cruzain with detergent; 200,000 tested, 0.43% active; P25779; Potency, µM, hits mostly inhibitors; purified cruzain, Z-FR-AMC fluorescence, 0.01% Triton; further: nearly all actives have a fitted effect of over 40% in size
Target sequence (P25779 123-467 limits assumed): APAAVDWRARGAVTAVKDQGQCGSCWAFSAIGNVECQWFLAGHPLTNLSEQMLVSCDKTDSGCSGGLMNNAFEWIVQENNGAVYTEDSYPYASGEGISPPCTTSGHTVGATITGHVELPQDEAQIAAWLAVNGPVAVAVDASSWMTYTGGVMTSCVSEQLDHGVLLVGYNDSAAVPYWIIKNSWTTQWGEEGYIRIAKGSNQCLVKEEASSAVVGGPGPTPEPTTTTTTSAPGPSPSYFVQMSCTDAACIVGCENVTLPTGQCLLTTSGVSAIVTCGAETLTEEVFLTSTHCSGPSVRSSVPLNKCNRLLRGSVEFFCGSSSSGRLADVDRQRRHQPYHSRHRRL
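In this qHTS format, compounds are incubated with 1.5 nM cruzain for 15 min at room temperature before 2 uM Z-FR-AMC is added. Release of AMC is followed at 360/450 nm, and progress is taken as the 60 s fluorescence difference.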
Cruzain inh noDet: inhibitors of Trypanosoma cruzi cruzain without detergent; P25779; purified cruzain, Z-FR-AMC fluorescence, no detergent; Potency, µM, actives largely listed as inhibitors; 200,000 tested, 2.3% active; AID 1476; further: nearly all actives have a fitted effect of over 40% in size
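Detergent-free condition (0.00005% Triton X-100) in acetate buffer pH 5.5 with DTT. 1.5 nM enzyme and compound were pre-mixed 15 min, then 2 uM Z-FR-AMC substrate added; reaction progress from fluorescence change between first and third reads (60 s).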
Papain counter: blocks papain protease activity, flagging nonselective cruzain hits. purified papain, Z-FR-AMC fluorescence cleavage. shares compounds with Cruzain inh Det. 410 tested, 41% active. Potency, µM, hits mostly inhibitors. AID 2161; further: nearly all actives have a fitted effect of over 35% in size
Of the large screens only hits and unclear results are named; the others gave an inactive call (follow-up assays come after a bar, where shown). The call rests on the fitted dose curve; in most records, active means well fitted curve in the direction sought with a large enough effect; inconclusive means small, poorly fitted or top-dose-only effect, or another doubt; inactive means no such curve, though single readings can be large; an effect the other way counts as inactive or inconclusive.

N=C(N)[C@H](N=Nc1ccccc1)C(N)=O	none
Cc1ccc(OCCCn2c(CCNC(=O)C3CCCCC3)nc3ccccc32)cc1	none (no result: Cruzain inh Det, Cruzain inh noDet) | Papain counter 25µM
Cc1ccccc1NC(=O)Cn1nnc(C(=O)NCc2ccco2)c1N	none
O=C(CSc1nnc(-c2ccccc2)c(-c2ccccc2)n1)NCc1ccco1	Cruzain inh noDet inconclusive
Cc1ccc(C)n1N1C(=O)/C(=C\c2ccc(Cl)cc2)SC1=S	Cruzain inh noDet inconclusive
C/C(=N\Nc1nc(-c2ccc(C)cc2C)cs1)c1cc2ccccc2oc1=O	Cruzain inh noDet inconclusive
COC(=O)C(C(=O)OC)[C@@H](NC(=O)OCc1ccccc1)c1ccccc1	none
Cc1ccc2c3c(c(SCC(=O)Nc4nccs4)nc2c1)CCCC3	none
CCN(CC)C(=O)CN(C#N)c1nc(OC)nc(N(C)C)n1	none
CCOc1ccc(CN2C(=O)c3ccccc3Sc3ccc(C(=O)NCc4ccc5c(c4)OCO5)cc32)cc1	Cruzain inh noDet 10µM | Papain counter inactive
COc1ccc(N=Cc2nc(-c3ccccc3)oc2OC(=O)c2ccccc2)cc1	Cruzain inh Det 10µM, Cruzain inh noDet 15.8µM | Papain counter inactive
CCc1nnc2c(N3CCN(c4cccc(C(F)(F)F)c4)CC3)nc3ccccc3n12	none
Cc1ccc2[nH]c3c(c2c1)CCC3=O	none
COC(=O)c1c(NC(=O)CS(=O)(=O)c2ccc(C)cc2)sc2c1CCCC2	Cruzain inh noDet inconclusive
CCc1ccc2[nH]c(=O)c(CN(Cc3ccccc3)Cc3nnnn3C(C)(C)C)cc2c1	none (no result: Cruzain inh Det, Cruzain inh noDet) | Papain counter inactive
Cc1ccccc1NC(=O)C1CCN(C(=O)c2cnn(-c3ccccc3)c2-n2cccc2)CC1	Cruzain inh noDet inconclusive
O=C(NCc1ccc(F)cc1)c1cnc(N2CCOCC2)c2ccccc12	none
CCc1ccc(N2C(=O)C(Cl)=C(N3CCOCC3)C2=O)cc1	none
CC[C@@H](C)[C@H](NC(=O)OC(C)(C)C)c1nnc(S(=O)(=O)Cc2cc(C)ccc2C)o1	Cruzain inh Det 8.9µM, Cruzain inh noDet 16µM | Papain counter 16µM
Cc1ccc(S(=O)(=O)c2cc3c(=O)n4cc(C)ccc4nc3n(CC3CCCO3)c2=N)cc1 (stereo unspecified)	none
COc1ccc(C(CC(=O)Nc2ccc(F)cc2)c2ccccc2)cc1 (stereo unspecified)	none
C[C@H]1C(O)[C@@]23CCC4C5(C=[N+](CCO)C[C@]4(C)CCC5)C2C[C@@H]1C3 (stereo partly specified)	none
COC(=O)c1cccc(C23CC4(C2)[C@H](CN(Cc2cccnc2)[C@@H]4c2ccccc2)C3c2ccc(Cl)nc2)c1 (stereo partly specified)	none
S=C(NC1CCCCC1)N(CCc1nc2ccccc2[nH]1)C1CCCC1	Cruzain inh Det 13µM | Papain counter inactive
CC(=O)n1cc(/C=C2/N=C(c3ccccc3)OC2=O)c2ccccc21	Cruzain inh Det 4.47µM, Cruzain inh noDet 20µM | Papain counter 1.58µM
CN1CCN(c2ccnc(-c3ccoc3)n2)CC1	none
CC(C)(CNC(=O)C1CCCC1)CNC(=O)C1CCCC1	none
COc1ccc(N2CCC(CNC(=S)Nc3cccc(C)c3)C2)cc1 (stereo unspecified)	none
COc1ccc(NC(=O)/C(C#N)=C/c2cc(C)n(-c3ccc(F)cc3)c2C)cc1	none
O=[N+]([O-])c1cc(C(F)(F)F)ccc1-n1nnc2ccccc21	none
O=C(Cc1cccs1)Nc1nc(-c2ccccc2)cs1	none
O=C(NCCCc1nc2ccccc2n1CCOc1ccccc1)C1CCCCC1	none (no result: Cruzain inh Det, Cruzain inh noDet) | Papain counter inactive
CC(C)COC(=O)c1nnsc1NC(=O)Nc1ccccc1	Cruzain inh noDet 15.8µM | Papain counter inactive
O=C(Nc1ccc(O)c(-c2nc3ccccc3o2)c1)C1(c2ccc([N+](=O)[O-])cc2)CCCC1	Cruzain inh noDet 3.98µM | Papain counter inactive
CCNc1nc(C#N)nc(Nc2ccccc2)n1	none (no result: Cruzain inh Det, Cruzain inh noDet) | Papain counter 5.62µM
CC(C)c1ccc(N2C(=O)NC(=O)/C(=C/c3cnc(-c4ccccc4)nc3)C2=O)cc1	none
COc1ccc(N(CC(=O)O)N=O)cc1	none
CCc1ccc2[nH]c(=O)c(CN(Cc3ccc(OC)cc3)Cc3nnnn3CCOC)cc2c1	Cruzain inh noDet inconclusive
CCOc1ccc(-c2cc3nc(C4CCN(C(=O)OC(C)(C)C)CC4)c(C(=O)O)cn3n2)cc1	Cruzain inh noDet inconclusive | Papain counter 31.6µM
Cc1ccc(C)c(Nc2nn3c(=O)c4ccc(C(=O)NCc5cccs5)cc4nc3s2)c1	none
C=CC(C)(C)c1[nH]c2ccccc2c1C1=C(O)C(=O)C(c2c[nH]c3c(CC=C(C)C)cccc23)=C(O)C1=O	Cruzain inh Det 31.6µM, Cruzain inh noDet inconclusive | Papain counter 4.47µM
O=C1/C(=C/c2cccnc2)SC(=S)N1c1ccccc1	none
O=C(Nc1cccc(-c2cn3ccccc3n2)c1)c1cccs1	none
CC(=O)c1c(C)oc2ccc(O)c(CN3CCOCC3)c12	none
COC(=O)Nc1nnc(/C=C/c2ccc(OC)cc2)s1	none
